From PubChem BioAssay (NCI) come the findings set out here.

About 83,000 compounds went through this panel and 20% of them were active in at least one assay; those are over-represented in the sample as a whole.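 Activity criterion: percent growth below 10, measured after cells in 96-well plates were exposed to a single compound concentration for 48 hours.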 Values without a mark were called inactive. The source made the active and inactive calls.

Common to all, as to test: NCI-60 one-dose screen, 48 h (100 = growth as untreated, 0 = no growth, -100 = all killed)
What all share (settings): 10 µM

Assay [1] relates to SK-MEL-2 melanoma.
For assay [2], the system named is SN12C renal.
Assay [3] relates to UO-31 renal.
Assay [4] relates to TK-10 renal.
Assay [5] has as its system CAKI-1 renal.
The test system of assay [6] is A498 renal.
The test system of assay [7] is MOLT-4 leukemia.
Assay [8] concerns CCRF-CEM leukemia.
For assay [9], the system named is ACHN renal.

In the case of `COc1ccc(N2CCN(c3nc(-c4ccccc4)c(C#N)c(=O)[nH]3)CC2)cc1`, the growth is 120% in [1]; 96.7% in assay [2]; 71.4% in assay [3]; 115% in [4]; 98.6% in [5]; 87.9% in assay [6]. Also, in [7], the growth was 93.5%.

With `CC(C)=C1CCC(C)C/C1=N\N=C(N)N` (stereo unspecified), the growth in assay [1] is 102%; in [2], 103%; in assay [3], 81.3%; in [4], 98.3%; in assay [5], 93.3%; in assay [6], 88.6%. Also, the growth in assay [8] is 86.9%; in [7], 98.8%.

Regarding `COCCNCC(O)Cn1c2ccc(Cl)cc2c2cc(Cl)ccc21` (stereo unspecified), the growth in assay [1] was -79.4% (active); in assay [2], -91.9% (active); in [3], -20% (active); in assay [9] it was 10.5%; in [5], 8.86% (active); in assay [6], 62.6%. Besides, the growth in assay [8] was -23.2% (active); in assay [7], 4.5% (active).

Regarding `Cc1ccccc1C1=N[C@@H](Cc2ccccc2)C(=O)c2c(nc3ccccn23)N1`, the growth in assay [1] was 115%; in [2] it was 107%; in assay [3], 80.6%; in [4], 138%; in assay [5] it was 88.9%; in assay [6], 98.2%. In addition, in assay [7], the growth was 111%.

`O=S(=O)(NC1c2ccccc2Oc2ccccc21)c1cc(Cl)ccc1Cl`: the growth was 103% in [1]; 79.3% in assay [3]; 95.6% in [4]; 82.7% in assay [9]; 88.7% in [5]; 94.3% in assay [6]. The growth in assay [8] was 74.8%; in [7] it was 96.7%.

`CCOC(=O)[C@@H]1[C@H](c2ccccc2)[C@H]([N+](=O)[O-])[C@H](c2cn(-c3ccccc3)nc2C)N1Cc1ccccc1`: the growth in [1] was 85.5%; in assay [3] it was 71.7%; in assay [4], 106%; in assay [9], 73.9%; in assay [5], 69%; in [6], 97.6%. In addition, the growth in [8] is 59.8%; in [7] it was 51.7%.

In the case of `COc1ccc(-c2nc(-c3ccccc3)c(-c3ccccc3)[nH]2)cc1OC1CCCC1`, the growth was 66.2% in assay [1]; 62.5% in assay [2]; 67.4% in [3]; 54.4% in assay [9]; 71% in [5]; -9.35% (active) in assay [6]. In addition, the growth was 50.7% in assay [8] and 40.8% in assay [7].

Consider `O=C(C=P(c1ccccc1)(c1ccccc1)c1ccccc1)c1ccc(Br)cc1`, for which the growth in assay [1] was 94.3%; in assay [2], 96.5%; in [3], 53.7%; in assay [9], 78.7%; in assay [5], 84.3%; in assay [6], 64.3%. The growth was 55% in assay [8] and 0.436% (active) in [7].

Consider `COc1ccc(-c2nsc3c2NC(=O)CC3c2ccc(Cl)cc2)cc1` (stereo unspecified), for which the growth in [1] was 77.2%; in assay [2] it was 83.8%; in [3], 62.8%; in assay [9], 82.7%; in [5], 80.2%; in assay [6], 83.3%. The growth in assay [8] was 74.4%; in [7] it was 66.9%.

Turning to `N#C/C(=C/c1cc([N+](=O)[O-])ccc1Cl)C(N)=O`, the growth was 88.2% in assay [1]; 98.8% in assay [2]; 72.7% in assay [3]; 108% in assay [4]; 86.9% in assay [5]; 111% in assay [6]. In addition, the figures for the growth in assay [8] and in [7] were 63.1% and 87.1%, respectively.

With `CCCCCCCCCCCCCCCC(=O)N1CCN(C)CC1`, the growth is 86.5% in [1]; 40.5% in assay [3]; 73.8% in assay [4]; 81.8% in assay [9]; 69.9% in assay [5]; 92.3% in [6]. The results for the growth in [8] and in assay [7] were 34.9% and 61.4%, respectively.

Consider `NS(=O)(=O)c1ccc(N2N=C(c3ccc(-c4ccccc4)cc3)CC2c2ccc(Cl)cc2)cc1` (stereo unspecified), for which the growth in assay [1] was 95.5%; in [3], 72.1%; in assay [4], 112%; in assay [9] it was 80.4%; in assay [5], 78.7%; in assay [6] it was 87.4%. Further, the growth in assay [8] is 74.4%; in [7], 70.6%.

Take `COc1ccc(C2=NNC(c3sc(Cl)nc3Cl)C2)cc1` (stereo unspecified): the growth in assay [1] was 62.8%; in assay [2] it was 22.4%; in assay [3] it was 85.3%; in assay [5] it was 97.4%; in assay [6], 102%; in [8] it was 17.7%. Further, the growth in assay [7] was 7.63% (active).

On to `COc1ccc(C(=O)/C=C/c2cc(-c3ccc4c(c3)OCO4)n[nH]2)cc1OC`, for which the growth was 84.4% in assay [1]; 60.3% in assay [2]; 44.4% in assay [3]; 76.3% in assay [9]; 38.1% in [5]; 41.9% in assay [6]. The growth in assay [7] was -9.67% (active).

With `CCN(Cc1ccccc1)C1CCN(Cc2cc(Br)ccc2O)CC1`, the growth in assay [1] was 69.7%; in assay [2], 44.8%; in assay [3], 23.5%; in [4], 52.1%; in assay [5], 44.7%; in assay [6] it was 66.2%. In addition, the figures for the growth in assay [8] and in assay [7] were 43.5% and 61.2%, respectively.
